These results are taken from PubChem BioAssay.

Assay [1] can be described thus: reducers of endogenous Her2 protein level, primary screen, SKBR3 breast tumor cells, AlphaScreen, ATP viability (AID 461;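 active = Her2 level under about 52% in both replicate screens, with viability over 70% of control, limit read from the data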;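 as to Her2 level: lower value means less Her2 protein in the cells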;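 as to viability: percent of carrier control wells set as 100% viability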). The note with it: 18-24 h, measured here: SKBR3 viability, ATP luminescence, at 10 µM. (Bead proximity is the source of the signal in Alpha formats.)
Assay [2] deals with Receptor tyrosine-protein kinase erbB-2 (Homo sapiens) (UniProt P04626). The assay is described as above. The note with it: 18-24 h, at 10 µM, stronger effect = lower value.
Receptor tyrosine-protein kinase erbB-2 (Homo sapiens), sequence (P04626 whole entry, looked up): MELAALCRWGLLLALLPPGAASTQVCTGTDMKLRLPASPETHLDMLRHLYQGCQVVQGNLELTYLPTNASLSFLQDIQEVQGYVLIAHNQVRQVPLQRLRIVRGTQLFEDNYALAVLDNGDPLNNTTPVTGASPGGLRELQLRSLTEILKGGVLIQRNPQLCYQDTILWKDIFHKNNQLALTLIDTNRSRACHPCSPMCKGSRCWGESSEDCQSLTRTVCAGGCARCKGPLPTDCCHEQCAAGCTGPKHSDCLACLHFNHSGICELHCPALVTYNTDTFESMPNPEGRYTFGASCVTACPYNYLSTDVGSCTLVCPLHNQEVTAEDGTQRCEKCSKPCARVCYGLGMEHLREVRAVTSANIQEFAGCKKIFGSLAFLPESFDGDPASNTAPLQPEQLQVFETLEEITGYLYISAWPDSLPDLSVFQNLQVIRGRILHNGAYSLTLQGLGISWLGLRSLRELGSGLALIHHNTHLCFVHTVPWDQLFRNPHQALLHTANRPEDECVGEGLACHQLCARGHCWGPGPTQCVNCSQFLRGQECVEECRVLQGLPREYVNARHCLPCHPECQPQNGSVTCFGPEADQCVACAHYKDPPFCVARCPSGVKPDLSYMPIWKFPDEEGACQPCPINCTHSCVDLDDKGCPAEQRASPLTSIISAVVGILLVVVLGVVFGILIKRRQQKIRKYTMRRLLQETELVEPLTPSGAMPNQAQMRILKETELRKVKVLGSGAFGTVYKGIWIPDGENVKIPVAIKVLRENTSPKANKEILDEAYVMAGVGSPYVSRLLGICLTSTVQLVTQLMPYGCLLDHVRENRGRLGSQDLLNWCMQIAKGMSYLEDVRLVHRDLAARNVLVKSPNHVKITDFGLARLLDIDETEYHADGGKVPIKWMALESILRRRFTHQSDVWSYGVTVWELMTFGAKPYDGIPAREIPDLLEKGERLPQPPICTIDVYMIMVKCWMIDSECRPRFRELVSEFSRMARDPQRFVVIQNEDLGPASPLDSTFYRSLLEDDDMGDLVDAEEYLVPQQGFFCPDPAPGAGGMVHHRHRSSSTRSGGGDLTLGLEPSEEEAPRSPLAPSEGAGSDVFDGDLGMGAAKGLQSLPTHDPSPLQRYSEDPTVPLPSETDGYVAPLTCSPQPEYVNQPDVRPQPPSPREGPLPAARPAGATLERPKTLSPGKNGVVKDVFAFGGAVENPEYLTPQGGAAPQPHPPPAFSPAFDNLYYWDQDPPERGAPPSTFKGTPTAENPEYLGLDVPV
The nature of assay [3]: SK-BR-3 cell growth inhibitors, pilot screen, 24 h, human (AID 572;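 active = viability at or below 10% of carrier control in both of two separate runs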;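 also: compound exposure lasted between 18 and 24 h rather than exactly 24 h; 100% = carrier-treated control wells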). The note with it: SK-BR-3 viability, CellTiter-Glo luminescence, at 10 µM, stronger effect = lower value. (In general: In ATP-based viability assays light output follows the ATP content of the culture.)
Assay [4] can be described thus: HUVEC growth inhibition – cell-based, human, primary screen (AID 575;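 active = viability at or below 30% in both replicate assays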;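 also: 100% = median of untreated cell wells with 0.1% DMSO on each plate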). The note with it: HUVEC proliferation, CellTiter-Glo luminescence, 72 h; at 10 µM; stronger effect = lower value.
The nature of assay [5]: growth inhibitors of H69AR lung tumor, primary screen, human, duplicate replicates (AID 580;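 active = viability at or under a set limit in both replicates, limit being median viability minus 3 SD, cut at about 48% in these data, passing the limit was not always enough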;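 also: 100% = mean luminescence of untreated wells and 0% = no signal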). The note with it: H69AR lung tumor cells viability, ATP luminescence, 72 h; at 10 µM; stronger effect = lower value.
The nature of assay [6]: reversal of MRP1-mediated doxorubicin resistance, pilot screen, H69AR cells, doxorubicin co-treatment (AID 601;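 active = viability loss from added drug above about 55%, and viability with drug at most 40%, in both replicates, limit read from the data, passing the limit was not always enough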). The note with it: CellTiter-Glo, 72 h, at 10 µM; for differential viability (reversal): stronger effect = higher value.
Assay [7] in a line: 384-well plate pilot, post-Golgi transport modulator project, inhibition of yeast transport mutant growth (AID 636; in the data active = inhibition above about 31%). The note with it: absorbance 615 nm, about 18 h, stronger effect = higher value.
A short description of assay [8]: growth suppression of yeast trafficking mutant, preliminary HTS, modulators of trafficking downstream of Golgi apparatus project, 1536-format plate, OD 615 nm (AID 637). The note with it: yeast transport mutant growth, absorbance 615 nm, 18 h; stronger effect = higher value.
The nature of assay [9]: OD615 S. cerevisiae growth inhibition, permissive medium, pilot counter-assay, permissive growth control for S. cerevisiae lifespan shortening project (AID 705;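 active = growth inhibition above 25% in both replicates, a cutoff set 3 SD above the mean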). The note with it: OD615, 24 h, at 10 µM, stronger effect = higher value.
A short description of assay [10]: Restrictive medium S. cerevisiae growth inhibition, OD615, pilot screen of yeast lifespan reduction project, restrictive growth control (AID 706;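 active = growth inhibition above a set limit, 3 SD over mean compound inhibition, in both replicates, cut at about 43% in these data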;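 also: modified DeaD lifespan yeast strain shifted to restrictive glucose medium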). The note with it: OD615, 48 h, at 10 µM, stronger effect = higher value.
Assay [11] is described as follows: viability gain of MRP-1-high H69AR cells under doxorubicin, pilot screen, MRP-1 activator project, CellTiter-Glo, duplicate (AID 807;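 active = viability increase at or above a cutoff of the median across tested compounds plus 3 SD, cut at about 8.5% in these data, passing the limit was not always enough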;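 also: compound pretreatment 18-22 h then 72 h combined with doxorubicin; 0% = doxorubicin alone and 100% = vehicle without doxorubicin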). The note with it: H69AR viability with doxorubicin, CellTiter-Glo luminescence; at 10 µM; stronger effect = higher value.
Assay [12] can be described thus: growth suppression of beta-catenin knockout HCT116, pilot screen, human colon tumor cells (AID 823;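 active = cell viability at or below a set limit in both duplicate runs, the limit being the all-compound median minus 4 SD, cut at about 23% in these data, passing the limit was not always enough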;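 also: 0% = wells killed by 20 µM Hyamine and 100% = untreated DMSO cell wells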). The note with it: CellTiter-Glo, 60 h, at 10 µM, stronger effect = lower value.
A short description of assay [13]: growth suppression of PTEN-deleted HCT116, pilot screen, cell-based, HCT116 clonal line, CellTiter-Glo (AID 824;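 active = viability at or below 27.92% in each of two runs, the all-compound median minus 4 SD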;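 also: 0% = 20 µM Hyamine control and 100% = vehicle cell control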). The note with it: 60 h, at 10 µM, stronger effect = lower value.
Assay [14] in a line: inhibitors of the yeast RAM network, pilot screen, dse1pr::URA3 reporter, 5-FOA selection (AID 869;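 active = inhibition over a set limit, the all-compound mean plus 3 SD, in both replicate runs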;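 also: 0% = DMSO wells with no growth and 100% = 10 µM 1-NA-PP1 with full growth; RAM network block rescues cells from 5-FOA so hits raise OD615 growth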). The note with it: S. cerevisiae dse1pr::URA3 5-FOA growth, OD615, 2 d; at 10 µM; stronger effect = higher value; strain carries analog-sensitive mutant Cbk1 kinase.
Assay [15] in a line: RAM signaling pathway blockade in yeast – S. cerevisiae, Pdr1DBD-CYC8 efflux-inhibited sensitized strain, primary screen (AID 1298;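 active = RAM network inhibition above 8.4% in each of two replicates, 3 SD over the compound average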;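 also: 0% = DMSO untreated cells without growth and 100% = 10 µM 1-NA-PP1 full growth; higher means more yeast growth rescued from 5-FOA killing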). The note with it: S. cerevisiae cbk1-as DSE1-URA3 strain, 5-FOA growth OD615, 2 d; at 50 µM; stronger effect = higher value.
Setting [16] is: H69AR cells + 2 uM doxorubicin, measured here: viability with 2 uM doxorubicin, stronger effect = lower value.
Setting [17] is: H69AR cells, compound alone cytotoxicity.

Records with an inconclusive call do not appear. Active and inactive are the calls of the source. Rule as the data show it, unless noted: active = inhibition above about 30%; inactive = the rest.

As for `CC1(C(=O)NC2CCCCC2)CCC(=O)N1Cc1cccs1` (stereo not given), the viability (in general, a read-out of living cells in per cent, often relative to untreated cells) is 83% in assay [1]; 83% (inactive) in assay [3]; 102% (inactive) in assay [4]; 85.3% (inactive) in assay [5]; 90.5% in assay [6] (setting [16]); 85.3% in assay [6] (setting [17]). In addition, the viability in [12] is 102% (inactive); in [13] it was 93.7% (inactive). Further, the Her2 level in assay [2] is 114% (inactive). Further, the differential viability (reversal) in assay [6] (H69AR cells + 2 uM doxorubicin) is -5.18% (inactive). For the same compound, the inhibition (in general, the relative decrease from the control value, in per cent) in [7] was 2.31% (inactive); in assay [8] it was 8.83% (inactive); in assay [14] it was 3.65% (inactive). For the same compound, the figures for the growth inhibition in [9] and in [10] were -4.46% (inactive) and -15.9% (inactive), respectively. Besides, the viability increase in assay [11] is -0.4% (inactive). Also, the RAM network inhibition in assay [15] was 1.09% (inactive).
On to `CC(C)c1ccc(C(O)c2cnc(C(C)C)n2C)cc1` (stereo not given), for which the viability in assay [1] was 112%; in assay [3], 112% (inactive); in [4], 116% (inactive); in assay [5], 88.1% (inactive); in assay [6] (setting [16]), 81.6%; in assay [6] (setting [17]) it was 88.1%. In addition, the viability in [12] was 96.4% (inactive); in assay [13], 91% (inactive). Besides, the Her2 level in assay [2] was 92% (inactive). The differential viability (reversal) in assay [6] (H69AR cells + 2 uM doxorubicin) was 6.51% (inactive). Moreover, the inhibition in assay [7] is -4.13% (inactive); in assay [8] it was 2.5% (inactive); in [14] it was 0.355% (inactive). Moreover, the values for the growth inhibition in [9] and in [10] were -6.82% (inactive) and -0.345% (inactive), respectively. Also, in [11], the viability increase was 0.64% (inactive). Further, the RAM network inhibition in [15] is 1.77% (inactive).
For the compound `Cn1c(=O)c2c(nc3sccn32)n(C)c1=O`, the viability in [1] is 106%; in assay [3], 106% (inactive); in assay [4] it was 112% (inactive); in [5] it was 87.7% (inactive); in assay [6] (setting [16]) it was 89.4%; in assay [6] (setting [17]), 87.7%. Further, the viability in [12] is 101% (inactive); in assay [13] it was 99.4% (inactive). Moreover, the Her2 level in assay [2] was 109% (inactive). Further, the differential viability (reversal) in [6] (H69AR cells + 2 uM doxorubicin) was -1.71% (inactive). Also, the inhibition was -3.51% (inactive) in [7], -4.1% (inactive) in assay [8] and 1.48% (inactive) in assay [14]. For the same compound, the growth inhibition is -7.3% (inactive) in assay [9] and -10.3% (inactive) in [10]. Besides, the viability increase in assay [11] was -1.33% (inactive). Besides, the RAM network inhibition in assay [15] was 2.73% (inactive).
Regarding `O=C(O)C1CC=CCC1C(=O)Nc1cccc(F)c1` (stereo not given), the viability was 94% in assay [1]; 94% (inactive) in [3]; 88.1% (inactive) in [4]; 87.1% (inactive) in [5]; 88.3% in assay [6] (setting [16]); 87.1% in assay [6] (setting [17]). In addition, the results for the viability in [12] and in assay [13] were 102% (inactive) and 100% (inactive), respectively. Also, in assay [2], the Her2 level is 94% (inactive). The differential viability (reversal) in assay [6] (H69AR cells + 2 uM doxorubicin) is -1.18% (inactive). Further, the inhibition is -2.99% (inactive) in assay [7], -5.17% (inactive) in [8] and 1.86% (inactive) in [14]. Besides, the growth inhibition is -1.99% (inactive) in [9] and -0.35% (inactive) in assay [10]. In [11], the viability increase was -0.78% (inactive). In addition, in assay [15], the RAM network inhibition was 1.15% (inactive).
With `Cc1nc2c(-c3ccc(F)cc3)c(C)nn2c(C)c1CCC(=O)NC(C)CCc1ccco1` (stereo not given), the viability in assay [1] is 102%; in assay [3], 102% (inactive); in assay [4] it was 63.1% (inactive); in assay [5], 91.2% (inactive); in assay [6] (setting [16]), 80.9%; in [6] (setting [17]), 91.2%. In addition, the viability in assay [12] was 75% (inactive); in [13], 82.3% (inactive). Besides, the Her2 level in assay [2] is 59% (inactive). In assay [6] (H69AR cells + 2 uM doxorubicin), the differential viability (reversal) is 10.4% (inactive). Further, the inhibition in assay [7] is -0.64% (inactive); in assay [8] it was 7.83% (inactive); in [14], 0.865% (inactive). Also, the results for the growth inhibition in assay [9] and in assay [10] were 2.17% (inactive) and -4.76% (inactive), respectively. Besides, in assay [11], the viability increase is -1.56% (inactive). For the same compound, the RAM network inhibition in [15] was 1.03% (inactive).
